Measurements: PubChem BioAssay AID687 (PCMD, 2007)
Hit rate of the full screen: of about 33,000 compounds, about 95 (0.3%) were called active.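 How the source made its calls: active means inhibition above 40% in the primary screen; inactive means the rest.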 The list comes from a sample in which actives are over-represented; it also holds similar structures and randomly drawn compounds.

molecular target: Coagulation factor XI (Homo sapiens) (UniProt P03951); assay: human FXIa protease inhibitors, primary screen, biochemical, single compound per well (AID 687); settings: purified human FXIa, fluorogenic AMC substrate cleavage; at 10 µM; stronger effect = higher value;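 further: 0% = enzyme without compound and 100% = blank wells lacking enzyme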
Sequence (P03951 19-387 limits assumed): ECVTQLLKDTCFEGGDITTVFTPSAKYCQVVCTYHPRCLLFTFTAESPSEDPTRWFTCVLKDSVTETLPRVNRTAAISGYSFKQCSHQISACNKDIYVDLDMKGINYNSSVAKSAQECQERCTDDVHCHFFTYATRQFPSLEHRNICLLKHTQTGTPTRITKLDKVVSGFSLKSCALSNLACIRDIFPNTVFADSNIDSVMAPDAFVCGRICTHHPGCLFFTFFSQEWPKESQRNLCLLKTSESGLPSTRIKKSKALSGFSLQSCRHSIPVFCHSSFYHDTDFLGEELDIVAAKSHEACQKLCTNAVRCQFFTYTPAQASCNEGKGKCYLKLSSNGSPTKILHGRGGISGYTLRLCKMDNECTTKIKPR
Sequence (P03951 388-625 limits assumed): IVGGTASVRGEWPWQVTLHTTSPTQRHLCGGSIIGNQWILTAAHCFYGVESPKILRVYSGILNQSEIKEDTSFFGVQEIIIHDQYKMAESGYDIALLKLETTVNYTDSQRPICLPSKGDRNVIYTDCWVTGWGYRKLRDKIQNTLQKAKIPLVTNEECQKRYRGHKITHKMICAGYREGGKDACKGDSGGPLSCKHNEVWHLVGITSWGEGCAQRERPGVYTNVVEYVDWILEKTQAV

inhibition, inactive:
CC1CCC(N2CC(=O)N(Cc3ccc4c(c3)OCO4)C(c3ccc(F)cc3)C2=O)CC1 (stereo unspecified) 1.08%
CC1(C)Cc2c(sc3nc(SCC(=O)NCc4ccccc4)n(-c4ccccc4)c(=O)c23)CS1 1.32%
O=C(NCc1ccccc1)[C@@H]1CSC2c3ccccc3C(=O)N21 (stereo partly specified) -6.84%
Cc1ccc(S(=O)(=O)c2c(COC(=O)c3cccc(Cl)c3)c(-c3ccccc3)nn2C)cc1 6.1%
COC(=O)C1C(=O)NCC1c1ccc(C)cc1 (stereo unspecified) 8.67%
COc1ccc(-n2nc3c(c2NC(=O)Cc2cccc(C)c2)CS(=O)C3)cc1 (stereo unspecified) 4.35%
CCOc1ccc(C(O)Cc2nc3ccccc3n2C)cc1 (stereo unspecified) 4.61%
CSc1nc(C)cc(SC(C(C)=O)C(=O)Nc2ccccc2)n1 (stereo unspecified) 0.47%
CCOC(=O)c1ccccc1NS(=O)(=O)c1ccc(OC)cc1 -1.8%
CCCc1nc2oc3c(OCC)ncnc3c2c2c1COC(C)(C)C2 26%
Cc1cc(C)n(-c2nnc(C)n2NC(=O)c2cccc(Cl)c2)n1 -1.74%
CCOC(=O)c1c(N)sc(C(C)=O)c1C 5.4%
CC(CN1CCOCC1)c1ccccc1 (stereo unspecified) 7.1%
O=C(CNS(=O)(=O)c1ccc(Br)s1)N1CCN(C(=O)c2ccco2)CC1 -4.45%
Cc1nnc(SCC(=O)N2CCc3ccccc3C2)s1 21.3%
Cn1c(N)c(C(=O)COC(=O)C23CC4CC(CC(C4)C2)C3)c(=O)n(C)c1=O 21.8%
CC(C)(C)c1cc(=O)n2c(nc3ccccc32)[nH]1 2.42%
O=C(Nc1ccc(Sc2ccc(Br)cc2)cc1)c1ccco1 5.67%
CCOc1cc(CN2CCN(C(=O)CC(C)C)CC2)ccc1OC 0.6%
COc1ccc(-c2cn(-c3ccc(C)cc3)c(=O)n2CC(=O)Nc2ccc(OC)c(OC)c2)cc1 -1.74%
CC1CN(S(=O)(=O)c2ccccc2)C(C)CN1S(=O)(=O)c1ccccc1 (stereo unspecified) 1.71%
CC(=O)Nc1ccc(S(=O)(=O)N2CCN(C3CCCCCCC3)CC2)cc1 0.06%
CC1=NN(C(C)C)C(=O)C1 28.4%
Cc1cccc(N2CCN(C(=O)c3cnn4c(C(F)F)cc(-c5ccccc5)nc34)CC2)c1C 3.2%
O=C(NCc1ccc2c(c1)OCO2)C12CC3CC(CC(C3)C1)C2 -3.87%
C=CCN(C(=O)Cn1ncc2c1-c1cc(C)ccc1OC2)c1ccccc1 7.94%
COc1cc2c(cc1OC)C(C(C)C)=NC(C)(C)C2 2.2%
COC(C)(C)[C@]12CC(O)(C(C)C)ON1[C@H]1CCCCC1N2O (stereo partly specified) 0.57%
O=C(Cc1ccc(-n2c(=O)[nH]c3ccccc3c2=O)cc1)N1CCN(c2cccc(Cl)c2)CC1 3.03%
Cn1c(CC(=O)Nc2ccccc2)nnc1SCC(=O)c1ccccc1 -6.46%
O=C(CC1NCCNC1=O)Nc1ccc(Oc2ccccc2)cc1 (stereo unspecified) 0%
O=C(c1ccc(CN2CCOCC2)cc1)N1CCN(c2ccccc2F)CC1 3.59%
CC1CC(C)CN(C(=O)CSc2nnc(CSc3ncccn3)n2C)C1 (stereo unspecified) -0.18%
CCOC(=O)C1=C(CSc2nccn2C)NC(=O)NC1c1ccc(OC)cc1 (stereo unspecified) -6.24%
CCN(CC)C(=O)CSc1nnc(C2CCCCC2)o1 5.02%
O=C(C(NS(=O)(=O)c1cccc2nsnc12)c1ccccc1)N1CCN(c2ccccc2)CC1 (stereo unspecified) 4.95%
CC(C)C(=O)NC(NC(=S)NC1CCS(=O)(=O)C1)C(Cl)(Cl)Cl (stereo unspecified) 0.31%
c1ccc2[nH]c(NCCN3CCOCC3)nc2c1 -1.88%
O=c1nc(N2CCOCC2)nc2n1CCO2 0.16%
COC(=O)c1ccc(CSc2ccc3nnc(-c4ccccc4)n3n2)o1 1.01%
CCOC(=O)c1cc2ccccc2nc1C -0.46%
